Compounds without any hit were thinned out: in the full panel of roughly 83,000, 20% have a hit.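 Interpretation: 100, growth as untreated; towards 0, rising growth inhibition; 0, no net growth; 0 to -100, cell death. Compounds scoring below 10 were considered active.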 Unmarked numbers belong to inactive results. Calls of active or inactive are those of the source.

In this test the test system is HL-60(TB) leukemia. Put plainly: NCI-60 one-dose screen, 48 h (100 = growth as untreated, 0 = no growth, -100 = all killed). To be noted: 10 µM unless noted.
With `COc1ccc(NC(=O)[C@H](C)N)cc1C(=O)Nc1cccc(-c2cc(=O)c3c(OC)c(OC)c(OC)cc3o2)c1`, the growth is 58.9%. On to `COc1c(N2CC3CCCNC3C2)c(F)cc2c(=O)c(C(=O)N/N=C/c3ccc(Br)cc3)cn(C3CC3)c12` (stereo not given), for which the growth was 84%. As for `CN(C)CCN(C)c1ccc2ncc(C#Cc3cncc(C(=O)Nc4ccc(CN5CCN(C)CC5)c(C(F)(F)F)c4)c3)n2n1`, the growth was 36.5%.

With `O=C(CSc1nc2ccccc2c(=O)n1-c1ccccc1)Nc1cccc(C(=O)/C=C/c2ccccc2)c1`, the growth was 99.1%. For `Cc1ccc2c(n1)C(=O)C(Cl)=C(Nc1cccc(C)c1C)C2=O`, the growth was -23.2% (active). As to `COc1ccc(-c2nc3cc(Cl)c(Cl)cc3n2CC(=O)N=Nc2c(O)[nH]c3ccccc23)cc1`, the growth is 92.5%. As to `C=C(C)C(=O)O[C@H]1C[C@@]2(C)OC(=CC2=O)/C(C)=C\[C@H]2OC(=O)C(=C)[C@H]12`, the growth is -20.9% (active). Take `Cc1ccc2c(c1)C13C(=C2Br)CCCN1C(=O)c1ccccc13` (stereo not given): the growth is 68.2%. Turning to `CCN(CC)c1ccc2c(c1)Oc1nc(N)c(C#N)c(N)c1C2Sc1ccc(C)cc1` (stereo not given), the growth was -24.4% (active). With `O=C1CCCc2nc(Nc3ccc(S(=O)(=O)Nc4ccc([N+](=O)[O-])cc4)cc3)ncc21`, the growth was 110%. As to `CNC(=O)c1cc(Oc2ccc3nc(NC(=O)c4cc(C)cc(C)c4)sc3c2)ccn1`, the growth was 70.4%. In the case of `COc1cc(-c2ccc3ncnc(NC(C)c4ccccc4)c3c2)cnc1OC` (stereo not given), the growth is 43.2%. In the case of `CCOC(=O)c1c(Nc2ccccc2)nn2c(N)c(C#N)c(-c3ccc(Cl)cc3)nc12`, the growth was 102%.

With `O=C1NC(=O)c2c1c1c3ccccc3ccc1c1[nH]c3ccccc3c21`, the growth was 16.8%.

With `O=C1/C(=C/C=C/c2ccco2)SC(=S)N1Cc1ccccc1`, the growth was 96.9%.

As for `COc1c(N2CC3CCCNC3C2)c(F)cc2c(=O)c(C(=O)N/N=C/c3ccc(N(C)C)cc3)cn(C3CC3)c12` (stereo not given), the growth was 78.5%. Take `COc1ccc(Cn2cc3c(c2-c2ccccc2)CCCc2cnoc2-3)cc1`: the growth is 6.55% (active). With `Cc1nc(-c2cc3ccccc3oc2=O)ccc1C(=O)/C=C/c1ccc(Cl)c(Cl)c1`, the growth is 97.9%. Turning to `C[C@@H]1C[C@H]2C(=O)O[C@@H](C)C(NC(=O)[C@H](Cc3cc(F)cc(F)c3)NC(=O)Nc3ccc(C4CC4)cc3F)C(=O)N3CCC[C@H]3C(=O)N3CCCC[C@H]3C(=O)N[C@@H](CO)C(=O)N2C1` (stereo not given in full), the growth was 11.5%. Consider `CN1CCN(c2ccc(C(=O)/C=C/c3cc(F)cc(C(F)(F)F)c3)cc2)CC1`, for which the growth was 3.06% (active). For the compound `COc1ccc(/C=C(\C#N)C(=O)N2c3ccccc3Sc3ccc(SC)cc32)cc1F`, the growth is 93.5%.

`N#Cc1c(NC(=O)c2cccc(C(F)(F)F)c2F)sc2c1CCC(=O)C2`: the growth was -17.4% (active). In the case of `CC1CCc2c(sc3nc(SCC(=O)N/N=C/c4cccc(O)c4O)n(-c4ccccc4)c(=O)c23)C1` (stereo not given) it was 93.6%; in that of `O=C(CSc1nnc(-c2ccc(Cl)cc2)n1-c1ccccc1)Nc1ccc(F)cc1`, 95.3%. To `Clc1ccc(-c2cn3cc(Cc4ccc(Cl)c(Cl)c4)sc3n2)cc1` belongs 80.3%.

With `Clc1ccc2oc3c(NCCCN4CCOCC4)c4ccccc4nc3c2c1`, the growth was 20.8%. Turning to `N#Cc1c(-c2ccc(Cl)cc2)nc(SCc2ccc([N+](=O)[O-])cc2)nc1N1CCNCC1`, the growth is -53.3% (active). Take `CCNC(=O)N1CCc2cc(OC)c(OCCc3ccc(OC)nc3)cc2C1c1ccc(C)cc1C` (stereo not given): the growth is 8.48% (active). For the compound `Cc1nc(-c2cc3ccccc3oc2=O)ccc1C(=O)/C=C/c1ccccn1`, the growth is 32.9%.

For `COc1cc(OC)c(S(=O)(=O)NNC(=O)c2ccncc2)cc1C(=O)/C=C/c1ccc(C)cc1`, the growth was 51.2%.

`O=C(CCC(=O)N1CCOCC1)OCCCCCCSc1ccc([N+](=O)[O-])c2nonc12`: the growth was -45.4% (active).

For `NC1C2CCC1CN(c1cnc(C(=O)Nc3cc(F)cc4cccnc34)cn1)C2` (stereo not given), the growth was 9.98% (active).

Turning to `Cc1ccc(/C(N)=N/C(N)=N/c2nc3ccccc3s2)cc1`, the growth was 81.6%. For the compound `COc1ccc(/C=N/Nc2ccnc3cc(Cl)ccc23)cc1Cl`, the growth is -37.5% (active).

Consider `C[C@H]1c2[nH]c3ccccc3c2C[C@H]2C(=O)N(CCCCCCC(=O)NO)CC(=O)N21`, for which the growth was 108%.

For the origin of these results see PubChem BioAssay (NCI).
